# In paper PMC4336329 (PLoS ONE, 2015):
# Hit rate of the full screen: of about 310,000 compounds, about 14,000 (4.5%) showed an effect of 50% or more. Effects have a minus sign here. Shown is part of a subset that was picked to be rich in strong results.
# Biological target: human ether-à-go-go-related gene (hERG) potassium channel (human, UniProt Q12809)
# Assay: primary screen, population patch clamp on CHO cells stably expressing hERG; higher = less effect of the substance
# 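Also: peak tail current of the secondary pulse compared with the same well before compound.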
# human ether-à-go-go-related gene (hERG) potassium channel, sequence (Q12809 whole entry, looked up): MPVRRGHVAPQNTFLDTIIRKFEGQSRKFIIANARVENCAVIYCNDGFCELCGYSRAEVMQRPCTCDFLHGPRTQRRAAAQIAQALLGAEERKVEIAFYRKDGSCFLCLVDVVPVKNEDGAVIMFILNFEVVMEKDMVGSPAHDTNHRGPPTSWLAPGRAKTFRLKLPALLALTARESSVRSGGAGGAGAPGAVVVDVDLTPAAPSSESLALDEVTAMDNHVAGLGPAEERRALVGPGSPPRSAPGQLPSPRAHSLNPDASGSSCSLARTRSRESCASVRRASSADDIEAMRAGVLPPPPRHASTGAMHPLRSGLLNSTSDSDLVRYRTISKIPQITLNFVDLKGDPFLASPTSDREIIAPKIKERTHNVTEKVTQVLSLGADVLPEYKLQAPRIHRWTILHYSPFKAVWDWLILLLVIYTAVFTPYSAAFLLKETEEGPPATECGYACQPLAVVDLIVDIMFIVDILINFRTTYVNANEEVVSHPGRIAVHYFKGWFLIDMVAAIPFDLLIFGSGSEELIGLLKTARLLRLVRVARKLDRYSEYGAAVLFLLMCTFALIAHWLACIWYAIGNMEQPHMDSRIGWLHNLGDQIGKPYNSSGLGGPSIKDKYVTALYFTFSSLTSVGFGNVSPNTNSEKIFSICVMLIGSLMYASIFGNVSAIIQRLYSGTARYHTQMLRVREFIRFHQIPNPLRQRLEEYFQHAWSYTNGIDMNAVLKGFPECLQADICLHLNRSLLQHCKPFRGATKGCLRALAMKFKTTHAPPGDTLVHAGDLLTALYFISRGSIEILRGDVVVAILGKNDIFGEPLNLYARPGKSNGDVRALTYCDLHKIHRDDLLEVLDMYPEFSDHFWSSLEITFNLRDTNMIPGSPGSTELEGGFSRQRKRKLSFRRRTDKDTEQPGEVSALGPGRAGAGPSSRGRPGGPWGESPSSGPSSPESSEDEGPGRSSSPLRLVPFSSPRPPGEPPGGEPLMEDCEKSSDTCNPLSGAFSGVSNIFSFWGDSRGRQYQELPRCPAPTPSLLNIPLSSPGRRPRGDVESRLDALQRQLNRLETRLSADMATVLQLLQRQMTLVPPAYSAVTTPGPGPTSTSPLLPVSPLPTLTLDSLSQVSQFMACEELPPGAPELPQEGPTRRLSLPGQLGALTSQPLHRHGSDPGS
row,Compound,"hERG current change (%, negative = inhibition) at 10uM"
1,COc1ccc(NC(=O)CN(C)C(=O)CN2C(=O)NC3(CCCCC3)C2=O)cc1,3.29%
2,CCOc1ccc(NC(=O)COC(=O)c2c(OC)cccc2OC)cc1,-1.27%
3,COc1ccc2c(c1OC)CN(C)CCc1cc3c(cc1C(=O)C2)OCO3,-81%
4,Cc1c(C=O)c2ccccc2n1Cc1ccccc1,-2.16%
5,Cc1nc2ccccn2c1-c1csc(NCc2ccco2)n1,-74.6%
6,CC1(c2ccccc2)O[C@@H]2C[C@H]3[C@@H]4CCC5=CC(=O)C=C[C@]5(C)[C@@]4(F)[C@@H](O)C[C@]3(C)[C@]2(C(=O)CO)O1 (stereo partly drawn),-78.6%
7,Cc1nnc2n(c1=O)N=C(c1ccc(Cl)cc1)CS2,6.25%
8,CCSc1nnc2n1C(C)(C)Cc1ccccc1-2,0.0135%
9,C/C(=N\N1CCN(c2ccc(Cl)cc2)CC1)c1cccc([N+](=O)[O-])c1,-12.4%
10,COc1cccc(C(=O)C2CCCN(Cc3cccn3-c3ccccn3)C2)c1 (stereo not drawn),-76.5%
11,COC(=O)c1cnc(SCc2ccc([N+](=O)[O-])cc2)n1C,-32%
12,COc1cccc(-c2nc(C(=O)NCC3CCCO3)cc3c2[nH]c2ccccc23)c1 (stereo not drawn),-26.4%
13,O=C1C=C(c2ccc(-c3ccccc3)cc2)C[C@@H](c2ccc(Cl)cc2)C1,21.8%
14,COc1ccccc1C(=O)N/C(=C/c1ccc(Br)cc1)C(=O)NCCCn1ccnc1,-87%
15,CCN1CCN(C(=O)c2ccccc2N(Cc2ccccc2)S(=O)(=O)c2ccc(OC)cc2)CC1,-73.1%
16,Cn1c(SCc2cccnc2)nc2c(c1=O)SCC2,7.48%
17,O=C(NC1CCN(Cc2ccccc2)CC1)c1ccc(Cl)cc1Cl,-75%
18,Cc1cc(C)c(S(=O)(=O)Nc2ncn[nH]2)cc1C,42.8%
19,Cc1ccc(NC(=O)/C=C\C(=O)O)c([N+](=O)[O-])c1,21.4%
20,Cn1c(=O)c2c(nc(SCc3ccc(F)cc3)n2C)n(C)c1=O,1.9%
21,Cc1nc(N2CCN(S(=O)(=O)c3ccc(F)cc3)CC2)c2c(C)c(C)sc2n1,-6.58%

row,Compound,"hERG current change (%, negative = inhibition) at 10uM"
1,Cc1ccc2[nH]c3c(=O)n(Cc4ccncc4)cnc3c2c1,4.77%
2,Cc1ccc(CNC(=O)C2CCN(c3nnc(N4CCCC4=O)s3)CC2)cc1,14.4%
3,COc1ccc(Cn2c(C)nc([N+](=O)[O-])c2SCC(=O)O)cc1[N+](=O)[O-],16.5%
4,O=C(Nc1cccc(Cl)c1)c1cc(S(=O)(=O)N2CCCCC2)c[nH]1,-9.13%
5,N#Cc1ccsc1NC(=O)CN1CCN(c2ccccc2O)CC1,-4.95%
6,CC1Sc2n(c3ccccc3[n+]2C)N=C1c1ccccc1.[Br-] (stereo not drawn),-49.6%
7,Cc1cc(C)cc(N(CC(=O)N2CCC(C)CC2)S(C)(=O)=O)c1,-38.6%
8,COc1ccccc1CNC(=O)c1ccccc1C(=O)NC(CC(C)C)C(=O)NCc1ccccc1OC (stereo not drawn),10.6%
9,Cc1occc1-c1nnc(SCC(=O)c2ccccc2)n1CC1CCCO1 (stereo not drawn),-8.58%
10,Cc1nn(C(C)C(=O)Nc2sc3c(c2C#N)CCCC3)c(C)c1[N+](=O)[O-] (stereo not drawn),12.1%
11,C=CCc1cc(C=O)cc(OCC)c1OCc1ccc(Cl)cc1,31.4%
12,Cc1c(C(=O)N2CCOCC2)[nH]c2ccc(OCc3ccccc3)cc12,-13.2%
13,O=C(c1cc(-c2ccccc2)on1)N1CCCc2ccccc21,-18.1%
14,Cc1cc(C)c2sc(N(CCN(C)C)C(=O)c3ccc4ccccc4c3)nc2c1.Cl,7.53%
15,O=C(Nc1ccccc1N1CCOCC1)c1cccc([N+](=O)[O-])c1,-17.7%
16,Cc1cc(C(=O)N2CCN(c3ccccc3)CC2)no1,-0.965%
17,Cc1c(Cl)c([N+](=O)[O-])nn1CC(=O)N1CCCC1,-4.86%
18,COC(=O)c1ccc(-n2cc(-c3ccc(OC)cc3)[nH]c2=S)cc1,33.1%
19,C=C(C)c1cccc(C(C)(C)NC(=O)N2CCN(CC(N)=O)CC2)c1,11.3%
20,Cc1cccc(NC(=O)CSCC(=O)N2CCN(c3cccc(C(F)(F)F)c3)CC2)c1,-21.8%
21,O=c1ccc2cc(S(=O)(=O)N3CCOCC3)ccc2o1,4.83%

row,Compound,"hERG current change (%, negative = inhibition) at 10uM"
1,O=C(CSc1nc2ccccc2c(=O)n1CC1CCCO1)Nc1ccccc1Cl (stereo not drawn),-22.1%
2,O=C(CCNS(=O)(=O)/C=C/c1ccccc1)NCCc1c[nH]c2ccccc12,3.88%
3,O=C(CSc1ccc2nnc(-c3cccnc3)n2n1)Nc1cccc(F)c1,-43.6%
4,COc1ccc(/C=N\NC(=O)c2cc(O)c(O)c(O)c2)cc1COc1ccc(C(=O)OCC(C)C)cc1,21%
5,COC(=O)CNc1nc(Cl)nc(Nc2ccc(C)cc2)n1,18.3%
6,CC(=O)Nc1c(O)nc(SCC(=O)Nc2cccc(C)c2)[nH]c1=O,14.8%
7,CCCc1nnc(NC(=O)CCC(=O)N2CCN(C3c4ccccc4-c4ccccc43)CC2)s1,-3.76%
8,O=C(NC1CCOC1)c1cc(COc2cccc(C(F)(F)F)c2)on1 (stereo not drawn),2.06%
9,N=c1c2c3c(sc2ncn1N)CCCC3,2.04%
10,CC1CCN(S(=O)(=O)c2ccc3[nH]c(=O)ccc3c2)CC1,-5.5%
11,O=C(CSc1nncs1)Nc1cc(-c2ccccc2)nn1-c1ccccc1,-39.1%
12,COc1ccc(CCNC(=O)CCC(=O)Nc2nnc(C(C)C)s2)cc1OC,10.4%
13,Cc1ccc(C)c(-c2nnc(NC(=O)Cc3ccccc3)o2)c1,16.1%
14,CCNC(=S)Nc1ccc(Cc2ccncc2)cc1,-4.01%
15,CCN(CC)CCn1nc2c3c(cccc3c1=O)-c1ccccc1-2,-70.2%
16,COc1ccc(C(=O)C2CN(c3ccccc3)CC2c2ccc(Cl)cc2)cc1 (stereo not drawn),-4.84%
17,CCn1ncc(S(=O)(=O)NCc2ccco2)c1C,-0.626%
18,O=C(Nc1ccccc1Cl)C1CCCN(c2ncnc3c2nc2n3CCCCC2)C1 (stereo not drawn),-59.4%
19,N#C/C(=C\c1ccc(F)cc1F)S(=O)(=O)c1ccccn1,6.77%
20,Cc1cc2c(cc1C)N(Cc1ccccc1)C1=NCCCN12.Cl,-72.3%
21,COC(=O)c1ccc(CNC(=O)COC(=O)c2cc(Cl)nc(Cl)c2)cc1,8.69%

row,Compound,"hERG current change (%, negative = inhibition) at 10uM"
1,Cc1nc2c(cnn2-c2ccccc2)c(=O)n1/N=C/c1ccccc1,11.9%
2,Cc1oc(-c2cc3c(cc2Cl)OCO3)nc1CN1CCCC(C(=O)N2CCOCC2)C1 (stereo not drawn),-24.7%
3,Cc1ccc(-c2cc(C(F)(F)F)n3ncc(C(=O)N4CCCCC4c4cccnc4)c3n2)cc1 (stereo not drawn),4.63%
4,COCCNC(=S)N/N=C(\C)c1cccc([N+](=O)[O-])c1,-70.4%
5,Cc1cc(C)n2cc(CSc3nncn3C)nc2n1,17.2%
6,CC1CCN(S(=O)(=O)c2ccc(NC(=O)CN3CCN(c4ccccc4)CC3)cc2)CC1,-58.2%
7,COc1ccc(Cl)cc1C(=O)NCCCN1CCOCC1,9.16%
8,O=C(Nc1cc([N+](=O)[O-])ccc1N1CCOCC1)c1ccco1,-25.6%
9,COc1ccc(OC)c(C2N(c3cc(C)on3)C(=O)C3CCCN32)c1 (stereo not drawn),10.8%
10,CN(CCC#N)C(=O)COC(=O)c1ccc(Cl)c(S(=O)(=O)N(C)c2ccccc2)c1,-58.2%
11,CC(C)Oc1ccc(C(=O)NN2C(=O)NC3(CCCCC3)C2=O)cc1,1.38%
12,CCc1ccc(Nc2cc(C(=O)NCCCN3CCOCC3)c3ccccc3n2)cc1,-35.5%
13,CCOc1ccccc1NC(=O)Cc1cccs1,3.18%
14,Cc1csc(N2CCN(c3cc4c(cc3Cl)nc(-c3ccncc3)n4CCCN3CCCC3)CC2)n1,-64.8%
15,Cc1cc(C)nc(/N=C(\N)Nc2ccc(C(C)C)cc2)n1,-67.5%
16,O=C(CN1C(=O)NC(Cc2ccccc2)C1=O)Nc1ccc(OC(F)(F)F)cc1 (stereo not drawn),-13.9%
17,O=C(Cc1nnc(NC(=O)c2ccccc2)s1)N/N=C\c1ccc(O)c(O)c1,23.4%
18,COCCSc1ccccc1C(=O)Nc1ccc2c(c1)OCCO2,5.7%
